Results published in ChEMBL document CHEMBL1961873, “Compounds: GSK PKIS; Assays: Nanosyn kinase panel” (2012).

What was measured:
[1] = molecular target: Mast/stem cell growth factor receptor Kit (Homo sapiens) (UniProt P10721); conditions: at 1 µM
[2] = system: Mast/stem cell growth factor receptor Kit (Homo sapiens), P10721 [D816V]; conditions: at 0.1 µM
[3] = system: Mast/stem cell growth factor receptor Kit (Homo sapiens), P10721 [D816V]; conditions: at 1 µM
[4] = system: Mast/stem cell growth factor receptor Kit (Homo sapiens), P10721 [T670I]; conditions: at 0.1 µM
Mast/stem cell growth factor receptor Kit (Homo sapiens), P10721 [T670I], sequence (P10721 whole entry T670I): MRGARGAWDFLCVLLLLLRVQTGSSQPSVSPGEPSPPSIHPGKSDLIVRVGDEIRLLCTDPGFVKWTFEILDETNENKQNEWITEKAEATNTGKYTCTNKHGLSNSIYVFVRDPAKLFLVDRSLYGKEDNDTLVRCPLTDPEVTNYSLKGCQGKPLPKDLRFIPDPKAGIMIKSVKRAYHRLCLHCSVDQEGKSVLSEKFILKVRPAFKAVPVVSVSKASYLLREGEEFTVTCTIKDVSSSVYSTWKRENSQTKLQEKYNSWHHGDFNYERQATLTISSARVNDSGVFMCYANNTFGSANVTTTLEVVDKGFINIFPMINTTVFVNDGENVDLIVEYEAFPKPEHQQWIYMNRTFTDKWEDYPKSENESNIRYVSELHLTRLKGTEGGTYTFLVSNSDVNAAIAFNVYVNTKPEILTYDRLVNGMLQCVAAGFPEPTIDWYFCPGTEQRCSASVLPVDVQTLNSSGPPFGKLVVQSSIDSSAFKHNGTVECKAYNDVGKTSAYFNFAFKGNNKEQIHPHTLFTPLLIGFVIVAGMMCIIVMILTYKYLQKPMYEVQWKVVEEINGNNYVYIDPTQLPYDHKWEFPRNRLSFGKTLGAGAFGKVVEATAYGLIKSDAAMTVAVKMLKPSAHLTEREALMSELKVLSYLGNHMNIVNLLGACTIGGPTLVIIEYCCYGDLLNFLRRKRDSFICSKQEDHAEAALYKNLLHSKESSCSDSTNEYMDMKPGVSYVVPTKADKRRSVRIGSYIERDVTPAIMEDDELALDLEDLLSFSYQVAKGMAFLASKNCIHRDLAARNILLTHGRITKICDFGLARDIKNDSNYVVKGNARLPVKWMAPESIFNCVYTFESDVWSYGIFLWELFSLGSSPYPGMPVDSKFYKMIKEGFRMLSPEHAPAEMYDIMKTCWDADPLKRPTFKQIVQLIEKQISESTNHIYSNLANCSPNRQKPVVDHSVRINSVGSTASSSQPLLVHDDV

[5] = system: Mast/stem cell growth factor receptor Kit (Homo sapiens), P10721 [T670I]; conditions: at 1 µM
[6] = system: Mast/stem cell growth factor receptor Kit (Homo sapiens), P10721 [V560G]; conditions: at 0.1 µM
Mast/stem cell growth factor receptor Kit (Homo sapiens), P10721 [V560G], sequence (P10721 whole entry V560G): as the sequence (P10721 whole entry T670I) above, with V560G, I670T counted along it

[7] = system: Mast/stem cell growth factor receptor Kit (Homo sapiens), P10721 [V560G]; conditions: at 1 µM
[8] = molecular target: Tyrosine-protein kinase Lck (Homo sapiens) (UniProt P06239); conditions: at 0.1 µM
Tyrosine-protein kinase Lck (Homo sapiens), sequence (P06239 2-509 limits assumed): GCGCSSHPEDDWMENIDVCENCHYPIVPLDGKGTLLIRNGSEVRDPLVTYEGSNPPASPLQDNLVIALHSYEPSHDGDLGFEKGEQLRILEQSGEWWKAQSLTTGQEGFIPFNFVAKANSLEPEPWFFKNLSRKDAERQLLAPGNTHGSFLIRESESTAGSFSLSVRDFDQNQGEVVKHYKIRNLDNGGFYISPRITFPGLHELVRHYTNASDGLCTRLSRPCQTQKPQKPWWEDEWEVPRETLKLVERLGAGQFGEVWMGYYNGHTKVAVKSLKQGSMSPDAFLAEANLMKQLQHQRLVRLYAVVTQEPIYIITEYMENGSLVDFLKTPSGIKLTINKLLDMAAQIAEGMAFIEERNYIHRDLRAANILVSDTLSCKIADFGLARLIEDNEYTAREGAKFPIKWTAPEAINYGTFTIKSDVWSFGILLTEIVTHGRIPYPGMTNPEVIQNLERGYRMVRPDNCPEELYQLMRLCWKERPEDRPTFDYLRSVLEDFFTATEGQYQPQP

[9] = molecular target: Tyrosine-protein kinase Lck (Homo sapiens) (UniProt P06239); conditions: at 1 µM
[10] = molecular target: Leukocyte tyrosine kinase receptor (Homo sapiens) (UniProt P29376); conditions: at 0.1 µM
Leukocyte tyrosine kinase receptor (Homo sapiens), sequence (P29376 whole entry): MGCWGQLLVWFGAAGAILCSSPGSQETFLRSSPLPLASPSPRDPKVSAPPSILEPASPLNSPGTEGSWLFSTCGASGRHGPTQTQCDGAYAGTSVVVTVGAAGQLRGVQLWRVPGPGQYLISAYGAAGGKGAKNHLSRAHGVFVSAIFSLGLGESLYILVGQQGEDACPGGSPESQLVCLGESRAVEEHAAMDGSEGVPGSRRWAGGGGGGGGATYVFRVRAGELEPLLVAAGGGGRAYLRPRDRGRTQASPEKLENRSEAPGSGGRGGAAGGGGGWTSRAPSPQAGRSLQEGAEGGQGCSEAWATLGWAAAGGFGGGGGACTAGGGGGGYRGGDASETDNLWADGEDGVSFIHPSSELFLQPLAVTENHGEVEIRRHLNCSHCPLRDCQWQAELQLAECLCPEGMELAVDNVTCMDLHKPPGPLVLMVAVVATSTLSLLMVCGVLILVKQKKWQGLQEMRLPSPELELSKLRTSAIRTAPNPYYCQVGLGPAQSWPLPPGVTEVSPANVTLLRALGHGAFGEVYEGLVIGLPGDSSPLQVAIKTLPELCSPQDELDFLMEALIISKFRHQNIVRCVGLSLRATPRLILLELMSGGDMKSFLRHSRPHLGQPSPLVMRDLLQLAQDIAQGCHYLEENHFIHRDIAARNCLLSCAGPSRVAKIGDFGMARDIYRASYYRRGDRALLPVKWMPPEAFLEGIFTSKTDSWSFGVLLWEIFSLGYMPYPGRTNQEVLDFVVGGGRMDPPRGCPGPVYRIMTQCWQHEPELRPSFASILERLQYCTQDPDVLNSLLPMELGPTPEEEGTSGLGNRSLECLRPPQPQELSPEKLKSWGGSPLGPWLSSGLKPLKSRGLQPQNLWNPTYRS

[11] = molecular target: Leukocyte tyrosine kinase receptor (Homo sapiens) (UniProt P29376); conditions: at 1 µM
[12] = molecular target: Tyrosine-protein kinase Lyn (Homo sapiens) (UniProt P07948); conditions: at 0.1 µM
Tyrosine-protein kinase Lyn (Homo sapiens), sequence (P07948 2-512 limits assumed): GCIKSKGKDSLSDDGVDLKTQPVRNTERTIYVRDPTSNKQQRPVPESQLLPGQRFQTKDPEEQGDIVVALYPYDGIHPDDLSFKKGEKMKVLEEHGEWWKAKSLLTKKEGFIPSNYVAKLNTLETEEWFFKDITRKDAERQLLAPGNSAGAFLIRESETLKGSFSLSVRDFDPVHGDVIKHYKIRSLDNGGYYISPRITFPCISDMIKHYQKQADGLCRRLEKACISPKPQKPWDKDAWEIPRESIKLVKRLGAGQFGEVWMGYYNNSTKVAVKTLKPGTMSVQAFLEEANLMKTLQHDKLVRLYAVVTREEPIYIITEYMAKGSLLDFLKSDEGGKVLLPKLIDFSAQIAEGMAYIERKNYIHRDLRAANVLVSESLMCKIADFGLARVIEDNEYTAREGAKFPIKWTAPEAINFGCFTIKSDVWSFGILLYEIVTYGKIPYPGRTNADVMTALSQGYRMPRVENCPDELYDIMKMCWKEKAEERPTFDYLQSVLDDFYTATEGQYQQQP

[13] = molecular target: Tyrosine-protein kinase Lyn (Homo sapiens) (UniProt P07948); conditions: at 1 µM
[14] = molecular target: Tyrosine-protein kinase Lyn (Homo sapiens) (UniProt P07948); conditions: at 0.1 µM; remark: listed apart in the source
[15] = molecular target: Tyrosine-protein kinase Lyn (Homo sapiens) (UniProt P07948); conditions: at 1 µM; remark: listed apart in the source
[16] = molecular target: T1, Tyrosine-protein kinase Mer (Homo sapiens) (UniProt Q12866); conditions: at 0.1 µM
T1 sequence (whole entry): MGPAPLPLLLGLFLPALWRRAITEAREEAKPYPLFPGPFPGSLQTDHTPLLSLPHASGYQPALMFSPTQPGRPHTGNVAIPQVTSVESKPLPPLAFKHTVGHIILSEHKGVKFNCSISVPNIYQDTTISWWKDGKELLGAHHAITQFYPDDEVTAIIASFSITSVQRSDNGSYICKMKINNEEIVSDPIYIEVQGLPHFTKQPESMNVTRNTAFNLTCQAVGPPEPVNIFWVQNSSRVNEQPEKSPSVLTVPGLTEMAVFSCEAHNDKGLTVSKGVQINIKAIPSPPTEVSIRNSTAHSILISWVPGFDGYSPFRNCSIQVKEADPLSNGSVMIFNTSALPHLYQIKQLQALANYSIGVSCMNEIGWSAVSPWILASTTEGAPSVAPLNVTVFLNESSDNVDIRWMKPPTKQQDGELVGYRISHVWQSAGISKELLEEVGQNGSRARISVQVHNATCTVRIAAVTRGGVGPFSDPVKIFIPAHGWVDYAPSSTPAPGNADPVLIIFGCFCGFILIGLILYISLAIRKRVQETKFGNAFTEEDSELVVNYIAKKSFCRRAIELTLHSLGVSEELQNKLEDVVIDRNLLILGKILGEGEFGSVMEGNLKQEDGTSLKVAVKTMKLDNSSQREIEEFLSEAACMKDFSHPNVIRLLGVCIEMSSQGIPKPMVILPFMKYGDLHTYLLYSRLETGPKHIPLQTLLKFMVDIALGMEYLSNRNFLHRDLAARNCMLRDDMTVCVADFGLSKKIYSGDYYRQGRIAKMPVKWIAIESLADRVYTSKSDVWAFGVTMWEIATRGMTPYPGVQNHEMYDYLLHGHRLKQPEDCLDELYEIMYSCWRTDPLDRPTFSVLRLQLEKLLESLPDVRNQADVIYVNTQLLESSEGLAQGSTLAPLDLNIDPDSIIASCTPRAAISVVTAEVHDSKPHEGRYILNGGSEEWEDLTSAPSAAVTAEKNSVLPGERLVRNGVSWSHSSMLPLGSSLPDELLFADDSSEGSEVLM

[17] = molecular target: T1, Tyrosine-protein kinase Mer (Homo sapiens); conditions: at 1 µM
[18] = molecular target: Hepatocyte growth factor receptor (Homo sapiens) (UniProt P08581); conditions: at 0.1 µM
Hepatocyte growth factor receptor (Homo sapiens), sequence (P08581 whole entry): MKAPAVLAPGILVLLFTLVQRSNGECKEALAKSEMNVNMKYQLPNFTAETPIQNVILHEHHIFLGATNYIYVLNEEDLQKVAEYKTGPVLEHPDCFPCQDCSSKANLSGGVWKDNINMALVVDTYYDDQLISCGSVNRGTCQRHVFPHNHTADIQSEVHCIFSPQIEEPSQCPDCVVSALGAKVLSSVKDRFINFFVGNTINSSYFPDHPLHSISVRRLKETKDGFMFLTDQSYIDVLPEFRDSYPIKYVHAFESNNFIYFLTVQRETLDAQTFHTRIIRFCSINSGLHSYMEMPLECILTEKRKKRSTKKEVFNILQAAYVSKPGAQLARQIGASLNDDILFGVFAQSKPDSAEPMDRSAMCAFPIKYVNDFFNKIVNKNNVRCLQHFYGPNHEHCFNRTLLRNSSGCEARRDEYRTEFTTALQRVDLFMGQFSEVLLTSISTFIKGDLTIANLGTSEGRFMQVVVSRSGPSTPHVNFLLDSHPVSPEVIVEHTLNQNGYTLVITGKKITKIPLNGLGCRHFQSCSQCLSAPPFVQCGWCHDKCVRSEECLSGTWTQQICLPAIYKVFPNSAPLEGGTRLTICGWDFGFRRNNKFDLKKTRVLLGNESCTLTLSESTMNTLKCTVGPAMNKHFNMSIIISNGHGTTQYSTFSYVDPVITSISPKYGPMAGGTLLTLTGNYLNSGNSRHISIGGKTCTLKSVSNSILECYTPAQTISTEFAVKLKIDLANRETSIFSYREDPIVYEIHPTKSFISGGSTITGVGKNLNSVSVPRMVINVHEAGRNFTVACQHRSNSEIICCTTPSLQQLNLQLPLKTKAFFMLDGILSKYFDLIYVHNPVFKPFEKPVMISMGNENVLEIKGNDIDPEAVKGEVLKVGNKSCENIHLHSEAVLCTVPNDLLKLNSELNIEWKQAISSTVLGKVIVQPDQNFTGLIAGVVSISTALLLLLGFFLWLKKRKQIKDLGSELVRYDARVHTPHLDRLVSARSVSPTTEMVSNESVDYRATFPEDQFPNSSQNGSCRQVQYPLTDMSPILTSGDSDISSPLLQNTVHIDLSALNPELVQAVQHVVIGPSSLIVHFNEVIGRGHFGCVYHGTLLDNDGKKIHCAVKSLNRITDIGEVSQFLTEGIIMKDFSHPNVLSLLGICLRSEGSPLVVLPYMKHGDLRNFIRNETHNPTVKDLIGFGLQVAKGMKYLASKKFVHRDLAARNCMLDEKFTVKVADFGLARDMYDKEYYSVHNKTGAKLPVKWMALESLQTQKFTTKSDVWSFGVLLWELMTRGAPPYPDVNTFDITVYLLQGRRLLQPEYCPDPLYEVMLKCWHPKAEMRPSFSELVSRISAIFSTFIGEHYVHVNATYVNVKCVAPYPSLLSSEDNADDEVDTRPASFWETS

[19] = molecular target: Hepatocyte growth factor receptor (Homo sapiens) (UniProt P08581); conditions: at 1 µM
[20] = molecular target: T2, Muscle, skeletal receptor tyrosine-protein kinase (Homo sapiens) (UniProt O15146); conditions: at 0.1 µM;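 further: values are mean inhibition of MuSK from the GSK PKIS kinase screening panel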
T2 sequence (whole entry): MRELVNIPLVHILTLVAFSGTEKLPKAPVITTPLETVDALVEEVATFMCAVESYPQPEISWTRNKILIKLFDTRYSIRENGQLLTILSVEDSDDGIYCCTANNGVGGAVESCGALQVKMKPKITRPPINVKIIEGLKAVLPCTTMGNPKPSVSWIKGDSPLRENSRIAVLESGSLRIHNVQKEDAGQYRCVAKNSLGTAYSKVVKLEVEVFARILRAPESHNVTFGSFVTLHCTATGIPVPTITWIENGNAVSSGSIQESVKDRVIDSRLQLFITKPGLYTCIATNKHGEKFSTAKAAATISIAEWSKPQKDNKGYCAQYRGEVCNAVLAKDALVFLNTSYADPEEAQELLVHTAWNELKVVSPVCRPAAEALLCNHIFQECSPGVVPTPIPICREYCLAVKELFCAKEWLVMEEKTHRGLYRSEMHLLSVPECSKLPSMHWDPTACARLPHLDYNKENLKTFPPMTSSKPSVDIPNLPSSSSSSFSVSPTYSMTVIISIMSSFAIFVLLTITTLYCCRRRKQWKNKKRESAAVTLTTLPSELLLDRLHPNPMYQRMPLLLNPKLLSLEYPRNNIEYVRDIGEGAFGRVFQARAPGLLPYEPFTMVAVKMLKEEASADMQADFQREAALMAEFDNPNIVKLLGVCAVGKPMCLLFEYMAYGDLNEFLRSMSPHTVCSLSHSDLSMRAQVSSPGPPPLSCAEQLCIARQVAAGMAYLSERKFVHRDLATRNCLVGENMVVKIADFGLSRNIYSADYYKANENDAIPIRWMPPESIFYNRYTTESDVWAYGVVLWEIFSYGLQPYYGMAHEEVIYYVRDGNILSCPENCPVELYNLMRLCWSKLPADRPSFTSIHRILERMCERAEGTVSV

Mast/stem cell growth factor receptor Kit (Homo sapiens), sequence (P10721 whole entry): as the sequence (P10721 whole entry T670I) above, with I670T counted along it
Mast/stem cell growth factor receptor Kit (Homo sapiens), P10721 [D816V], sequence (P10721 whole entry D816V): as the sequence (P10721 whole entry T670I) above, with I670T, D816V counted along it

Compound | inhibition [1] | inhibition [2] | inhibition [3] | inhibition [4] | inhibition [5] | inhibition [6] | inhibition [7] | inhibition [8] | inhibition [9] | inhibition [10] | inhibition [11] | inhibition [12] | inhibition [13] | inhibition [14] | inhibition [15] | inhibition [16] | inhibition [17] | inhibition [18] | inhibition [19] | inhibition [20]
CC(C)c1ccc(Nc2nccc(-c3cnn4ncccc34)n2)cc1 | 95.5% | 2.6% | 4.42% | 19.5% | 81.3% | 17.7% | 64% | 1.2% | 3.47% | 2.91% | 10.6% | 4.07% | 7.45% | 2.28% | 4.7% | 1.42% | 7.98% | 4.89% | 13.5% | 3.14%
CCS(=O)(=O)c1ccc(OC)c(Nc2nccc(N(C)c3ccc4c(C)n[nH]c4c3)n2)c1 | 88.5% | 6.18% | 23.9% | 5.56% | 6.79% | 0.4% | 11.8% | 26.2% | 60.2% | 7.51% | 37.5% | 45.7% | 85% | 37.7% | 82.8% | -1.04% | 1.84% | 3.86% | 5.71% | 2.51%
CS(=O)(=O)Nc1cccc(-c2ccc3c(NC(=O)C4CC4)n[nH]c3c2)c1 | -3.67% | 1.45% | 0.35% | -1.01% | -2.29% | 0.19% | 0.6% | 1.99% | 6.14% | 1.68% | 1.06% | 1.17% | 1.49% | 0.4% | -0.21% | 1.36% | 1.01% | 5.25% | 1.91% | 0.75%
N#Cc1cccc(Nc2nccc(-c3cnn4ncccc34)n2)c1 | 100% | 4.4% | 9.63% | 32.2% | 88.5% | 24.4% | 71.6% | 4.61% | 18.3% | 6.31% | 12.7% | 6.49% | 31.5% | 4.82% | 22.2% | 7.85% | 46% | 6.82% | 17.3% | 5.72%
C[C@@H](Oc1cc(-n2cnc3ccc(OC[C@@H](O)CO)cc32)sc1C(N)=O)c1ccccc1Cl | 4.68% | -3.17% | 1.58% | -1.2% | 0.87% | 3.36% | 2.13% | 1.2% | 6.12% | -0.43% | 3.54% | -0.6% | 3.84% | -0.83% | 2.72% | 5.8% | 3.84% | -4.12% | -4.35% | 9.09%
CC(C)c1ccc2c(c1)NC(=O)/C2=N/Nc1ccc(S(N)(=O)=O)cc1 | 31.5% | -0.12% | 1.26% | 0.1% | 5.91% | 9.17% | 19.4% | 1.79% | 8.63% | 1.63% | 0.89% | 3.02% | 12.2% | 2.61% | 10.5% | 0.63% | 1.96% | 0.7% | 1.76% | -0.51%
c1ccc(Nc2ncc(-c3ccccc3)o2)cc1 | 88.1% | 1.88% | 3.71% | 4.48% | 40% | 1.47% | 50.4% | 3.52% | 10.9% | 6.86% | 6.52% | 5.9% | 9.62% | 4.91% | 7.76% | 2.15% | 2.41% | 3.87% | 6.02% | 3.65%
CCn1c(-c2nonc2N)nc2c(C#CC(C)(C)O)nc(OCCNC)cc21 | 6.66% | 4.65% | 3.95% | 0.61% | 3.65% | -4.02% | 4.6% | 2.55% | 2.44% | 5.09% | 4.95% | 5.06% | 5.53% | 2.97% | 3.02% | 2.03% | 2.24% | 4.48% | 0.4% | 1.71%
Cc1ccc(C(=O)NC2CC2)cc1-c1ccc2[nH]ncc2c1 | 9.73% | -2.2% | -3.32% | -2.37% | -3.32% | 1.39% | 6.83% | -0.97% | 1.92% | -2.04% | -2.27% | -2.45% | -0.16% | -2.22% | -0.48% | -1.71% | 1.57% | -0.6% | -1.74% | 0.78%
O=C(Nc1ccc(Oc2ccc3[nH]c(NC(=O)c4ccco4)nc3c2)cc1)Nc1cc(C(F)(F)F)ccc1F | 92.1% | -0.77% | -1.72% | 12.6% | 79.5% | 25.1% | 72.9% | 1% | 38.8% | 0.05% | 5.81% | 14% | 65.7% | 9.31% | 60.5% | 0.43% | 14.1% | 3.13% | 42.9% | 49.9%
CCS(=O)(=O)c1ccc(OC)c(Nc2ncc(-c3cccc(OC)c3)o2)c1 | 97% | 0.77% | 7.53% | 10.8% | 67.6% | 3.11% | 38.3% | 11.7% | 47.6% | 1.67% | 3.16% | 20.2% | 68.2% | 15.9% | 63.6% | 2.42% | 7.73% | -0.79% | 2.24% | 4.87%
CCOc1nccc2c1nc(-c1nonc1N)n2CC | 10.2% | -2.27% | 3.77% | 4.03% | 6.04% | 4.82% | 7.59% | 1.92% | 3.61% | 1.89% | 2.99% | 3.8% | 6.05% | 2.33% | 4.84% | 3.54% | 6.08% | 4.49% | 11.2% | 3.26%
c1ccc(Cc2nc3ccc(Nc4ncnc5ccccc45)cc3[nH]2)cc1 | 11.5% | 2.6% | 7.57% | 5.98% | 3.71% | 2.34% | 5.96% | 2.08% | 9.45% | 2.98% | 2.52% | 5.18% | 10.3% | 2.45% | 8.65% | 0.72% | 1.74% | 4.71% | 7.9% | 3.14%
